Measurements reported in PubChem BioAssay (NCI).
About 79,000 compounds went through this panel and 15% of them were active in at least one assay; those are over-represented in the sample as a whole. Cut-off read from the data, not from the text of the source: active = growth inhibition above about 70%; inactive = the rest.

Assays:
[1] = NCI Yeast Anticancer Drug Screen. Data for the rad50 strain (AID 155);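 note: 0% = growth of vehicle-only cultures of the same strain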; conditions: S. cerevisiae rad50 strain growth inhibition, active compounds read high; at 50.0 µM unless noted
In short: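 Inhibition values express reduced yeast growth in compound-treated cultures relative to vehicle-treated controls.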

[2] = NCI Yeast Anticancer Drug Screen. Data for the mec2-1 strain (AID 157); conditions: S. cerevisiae mec2-1 strain, active compounds read high; at 50.0 µM unless noted
In short: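 Each compound was tested on mec2-1 yeast, a strain altered in DNA damage repair or cell cycle control. Growth inhibition is reported relative to vehicle.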

[3] = NCI Yeast Anticancer Drug Screen. Data for the sgs1 mgt1 strain (AID 161);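 note: 0% = growth of cultures given vehicle only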; conditions: S. cerevisiae sgs1 mgt1 strain, active compounds read high; at 50.0 µM unless noted
In short: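 Inhibition of yeast growth, normalised to vehicle-treated controls, is reported for a strain bearing genetic alterations in DNA damage repair.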

[4] = NCI Yeast Anticancer Drug Screen. Data for the cln2 rad14 strain (AID 165);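 note: 0% = growth equal to vehicle treated cultures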; conditions: S. cerevisiae cln2 rad14 strain, active compounds read high; at 50.0 µM unless noted
In short: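 Test compounds were added to cln2 rad14 yeast cultures; inhibition of growth was then determined by comparison with vehicle treatment.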

[5] = NCI Yeast Anticancer Drug Screen. Data for the bub3 strain (AID 167); conditions: S. cerevisiae bub3 mutant strain, active compounds read high; at 50.0 µM unless noted
In short: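 Steps: expose the mutant yeast strain to compound; grow alongside vehicle-treated cultures; measure growth; express inhibition against the vehicle cultures.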

[6] = NCI Yeast Anticancer Drug Screen. Data for the mlh1 rad18 strain (AID 175); conditions: S. cerevisiae mlh1 rad18 strain growth inhibition, active compounds read high; at 50.0 µM unless noted
In short: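 Inhibition values reflect reduced growth of mutant yeast versus vehicle-treated controls following compound exposure; the mutations affect DNA damage repair.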

Measured: growth inhibition

Cc1ccc2[nH]c(=O)[nH]c(=O)c2c1
inactive: [1] -5.85% | [2] -5% | [3] -4.5% | [4] -45.2% | [5] -3.5% | [6] -12.7%

CN(C)C(=O)NCCN(CCNC(=O)N(C)C)C(=O)N(C)C
inactive: [1] -1.7% | [2] 13.2% | [3] -0.9% | [4] -28.3% | [5] -18.8% | [6] -4.15%

CC(=O)CC(=O)NCC1CCC(CNC(=O)CC(C)=O)CC1 (configuration not stated)
inactive: [1] -26.6% | [2] -33% | [3] -13.9% | [4] -1.45% | [5] -54.3% | [6] -48.8%

c1ccc2c(c1)nnn2C1CCCCO1 (configuration not stated)
inactive: [1] -4.8% | [2] -13.2% | [3] -19.5% | [4] -5.1% | [5] -22.4% | [6] -72.8%

CC(=O)OCCc1cc2ccccc2oc1=O
inactive: [1] -9.05% | [2] 23.9% | [3] -16.8% | [4] 8.6% | [5] 12.2% | [6] 9.25%

O=C(O)C1CC1c1ccc2c(c1)OCO2 (configuration not stated)
inactive: [1] -11.8% | [2] -10.4% | [3] 7.2% | [4] -34% | [5] -33.9% | [6] 1.35%

CC(c1cccc(O)c1)N(C)C (configuration not stated)
inactive: [1] 5.9% | [2] -2.2% | [3] 0.7% | [4] -10.4% | [5] 1.25% | [6] -3.85%

Clc1nn2cnnc2c2ncccc12
inactive: [1] 2.8% | [2] -0.45% | [3] 2.95% | [4] -13.3% | [5] 15.2% | [6] 16.4%

COc1ccc(OC)c2[nH]c(=O)c(C)nc12
inactive: [1] 7.15% | [2] 1.85% | [3] 5.75% | [4] -4.85% | [5] 4.35% | [6] -4.3%

C=CCNC(=S)NNc1nc(C)cc(=O)[nH]1
inactive: [1] 30.1% | [2] -27.9% | [3] 11.7% | [4] 5.55% | [5] 5.95% | [6] 4.3%

CC(C)=NNC(=O)c1ccc(N)cc1
inactive: [1] 36.1% | [2] 15% | [3] 14.4% | [4] 15.8% | [5] 22.1% | [6] 15.3%

CCCCC(CC)OC(=O)c1ccccc1C (configuration not stated)
inactive: [1] -8.05% | [2] -4.55% | [3] 0.5% | [4] -30.9% | [5] -1.4% | [6] -23.8%

O=C1CCC(c2nc3ccccc3[nH]2)N1Cc1ccccc1 (configuration not stated)
inactive: [1] 13.9% | [2] 2.3% | [3] 18.1% | [4] 4.35% | [5] 6.4% | [6] 18.9%

O=C(OC(C1COCO1)C(O)C1COCO1)c1ccccc1 (configuration not stated)
inactive: [1] 5.65% | [2] -8.85% | [3] 9.05% | [4] -1.85% | [5] 28.4% | [6] 17.4%

Cc1ccccc1N=C(N)N
inactive: [1] 4.3% | [2] 2.5% | [3] -1.35% | [4] -3.3% | [5] -0.2% | [6] -1.95%

COc1ccc(C(=[N+]=[N-])c2ccc(OC)cc2)cc1
inactive: [1] -4.65% | [2] -6.85% | [3] 7.35% | [4] -48.2% | [5] -10.1% | [6] 4.75%

CO/C(=N\N=C\c1ccc(C(F)(F)F)cc1)c1ccncc1
inactive: [1] 54.5% | [2] 18.9% | [3] 35.3% | [4] 22.4% | [5] 30.9% | [6] 15.3%

CCCC1N[C@H](C(=O)O)CS1 (some centres not stated)
inactive: [1] 15.7% | [2] 7.1% | [3] -1.85% | [4] 7.2% | [5] 10.1% | [6] -3.85%

COC1C(O)C(n2ncc3c(SC)nc(SC)nc32)OC1C(O)CO (configuration not stated)
inactive: [1] 16.3% | [2] -3.95% | [3] -16.2% | [4] 8.95% | [5] -4% | [6] 14.4%

CCCCCCOc1ccccc1CO
inactive: [1] 14.7% | [2] 10.6% | [3] -1.5% | [4] 2% | [5] -8.15% | [6] 10.8%

COC(=O)C1CC2(CCC1=O)Cc1ccccc1C2=O (configuration not stated)
inactive: [1] -15.5% | [2] -3.45% | [3] 28.5% | [4] 1.3% | [5] -4.25% | [6] -16.4%

O=c1ccc2ccccc2cc1
inactive: [1] 14.3% | [2] -18.6% | [3] 20.8% | [4] -39.9% | [5] 8.15% | [6] 8.4%

Cc1ncc(CN=Cc2ccc(Cl)cc2)c(N)n1
inactive: [1] 9.8% | [2] 17% | [3] -9.45% | [4] -12% | [5] 8.9% | [6] 13.2%

CC(C)CCOC(=O)C(O)c1ccccc1 (configuration not stated)
inactive: [1] 15.6% | [2] 2.8% | [3] 0.4% | [4] -22.2% | [5] -25.7% | [6] 8.45%

Clc1ccc(Oc2ncnc3nc[nH]c23)cc1
inactive: [1] 3.6% | [2] 5.75% | [3] 2.85% | [4] -1.35% | [5] -1.5% | [6] 23.5%

CCCSCCC(NC(=O)c1ccccc1)C(=O)O (configuration not stated)
inactive: [1] -14.6% | [2] -10% | [3] -10.1% | [4] -12.9% | [5] -15.2% | [6] -26.4%

O=c1[nH]nc(Cc2ccccc2)n1C1CCCC1
inactive: [1] -1.55% | [2] -5.3% | [3] -12.6% | [4] -17.8% | [5] -9.6% | [6] -1.05%

NCCS(=O)(=O)O
inactive: [1] 1.8% | [2] 8.7% | [3] 7.7% | [4] 19.8% | [5] -5.6% | [6] -6.95%

CC(C)C1CCC2C(CCC3C(C)(C(=O)O)CCCC23C)C1 (configuration not stated)
inactive: [1] -2.35% | [2] 14.1% | [3] -0.85% | [4] 21% | [5] -12.8% | [6] 25.2%

CC(C)(C)NC(=O)C(Br)c1ccccc1 (configuration not stated)
inactive: [1] 0.05% | [2] 23.1% | [3] 33.8% | [4] -2.25% | [5] 54.1% | [6] 16%

Nc1ncnc(N)c1NC(=O)c1ccc2ccccc2c1
inactive: [1] 8.95% | [2] 35.1% | [3] -1.55% | [4] -1.85% | [5] -20.4% | [6] -21.4%

CCCCCC(=O)OC(c1ccc(Cl)cc1)c1ccc(Cl)cc1
inactive: [1] -5.2% | [2] -26.2% | [3] 5.5% | [4] 12.6% | [5] 26.8% | [6] 5.3%

ON=C1CCC(c2ccccc2)CC1 (configuration not stated)
inactive: [1] -21.3% | [2] -24% | [3] 13.8% | [4] -24.2% | [5] 2.85% | [6] -9.6%

CSc1c(C)n2c3c(cccc13)CCC2
inactive: [1] -9.7% | [2] -6.6% | [3] -3.8% | [4] -36.7% | [5] 1.35% | [6] 3.3%

CC(C)C1CO[C@]2(C)CCC(=O)N12 (some centres not stated)
inactive: [1] 4.6% | [2] 11.9% | [3] -2.6% | [4] 13.8% | [5] 6.3% | [6] 9.95%

[N-]=[N+]=CC(=O)CCC(=O)N(c1ccccc1)c1ccccc1
inactive: [1] -30% | [2] -20.8% | [3] -52.5% | [4] -28.5% | [5] 2.2% | [6] -30.6%

COC(=O)C(CCSc1ccccc1)C(=O)OC
inactive: [1] 0.85% | [2] -4.45% | [3] 20.1% | [4] 12.1% | [5] 28.2% | [6] -3.1%

CN(C)c1ccc(/C=C(\C#N)C(=O)O)cc1
inactive: [1] 33.8% | [2] -12.9% | [3] 2.8% | [4] 11.7% | [5] 30.8% | [6] 38.2%

CC1=CC(C)(C)[C@H]2O[C@@]3(O)C[C@]4(C)[C@H]5C[C@@](C(C)C)(O[C@H]4c4ccoc4)O[C@H]4[C@]5(C3)O[C@@]1(O)[C@]24O
inactive: [1] 5.2% | [2] 0.45% | [3] -11.9% | [4] -14.8% | [5] -13.4% | [6] -3.5%

CCCCN1CC(=O)N2CCCC(c3ccccc3)N2C(=O)C1 (configuration not stated)
inactive: [1] 7.55% | [2] -0.95% | [3] 17.6% | [4] 15.4% | [5] 10.5% | [6] -3.5%

O=C(O)c1ccccc1C(=O)Nn1cnnc1
inactive: [1] -7.55% | [2] 1.15% | [3] -25.9% | [4] 17.2% | [5] -8.1% | [6] -0.1%

C/C(CC1=CCCCC1)=N\NC(N)=O
inactive: [1] -18.4% | [2] -17.9% | [3] -20.9% | [4] -27.9% | [5] -4.65% | [6] -12.7%
